Assay results reported in PubChem BioAssay AID1159580 (chemical genetic matrix, 2015).
Out of some 5,500 compounds screened, about 2,000 (36%) were called active. Another 18% or so got no clear call; they are omitted. Rule as the data show it: active = normalized growth mostly below about 0.91 (no sharp cut-off); inconclusive = no clear call, values can overlap the other calls; inactive = mostly above about 0.92. The list shows a part of the results.

Experiment: chemical genetic growth profiling, strain panel (AID 1159580);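 also: tested at 20 µM; growth read once vehicle control cultures reached saturation at 30 °C; 1 = growth at the plate median or of vehicle wells; lower values mean less growth of the strain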
Conditions: S. cerevisiae deletion strains, growth OD
[1] = locus YAL040C, strain CLN3, hits give low values
[2] = locus YCL061C, strain MRC1 (second series), hits give low values
[3] = locus YDR363W, strain ESC2, hits give low values
[4] = locus YER002W, strain NOP16, hits give low values
[5] = locus YMR263W, strain SAP30, hits give low values
[6] = locus YMR307W, strain GAS1, hits give low values
[7] = locus YNL197C, strain WHI3, hits give low values
[8] = locus YNL224C, strain SQS1, hits give low values
[9] = locus YOR083W, strain WHI5 (second series), hits give low values
[10] = locus YPL055C, strain LGE1, hits give low values

Measured: normalized growth

COc1ccc(C2CNC(=O)C2)cc1OC1CCCC1 (stereo unspecified)
inactive: locus YAL013W, strain DEP1, hits give low values 1.01 | locus YAL021C, strain ccr4, hits give low values 1 | locus YAL026C, strain drs2, hits give low values 1.02 | locus YAL030W, strain snc1, hits give low values 1.02 | [1] 0.999 | locus YBL061C, strain skt5, hits give low values 1.01 | locus YBR009C, strain hhf1, hits give low values 1.02 | locus YBR023C, strain chs3, hits give low values 1.01 | locus YBR171W, strain sec66, hits give low values 1.02 | locus YBR231C, strain swc5, hits give low values 1.02 | locus YBR279W, strain paf1, hits give low values 1.01 | locus YCL011C, strain gbp2, hits give low values 1.01 | locus YCL016C, strain dcc1, hits give low values 1.01 | [2] 1 | locus YCL061C, strain MRC1, hits give low values 1.01 | locus YCL069W, strain vba3, hits give low values 1.01 | locus YCR088W, strain abp1, hits give low values 1.01 | locus YDL005C, strain med2, hits give low values 0.996 | locus YDL040C, strain nat1, hits give low values 1.01 | locus YDR001C, strain nth1, hits give low values 1.01 | locus YDR069C, strain doa4, hits give low values 1.02 | locus YDR137W, strain rgp1, hits give low values 1.02 | locus YDR159W, strain sac3, hits give low values 1.03 | locus YDR195W, strain ref2 1.01 | locus YDR297W, strain sur2, hits give low values 1.01 | locus YDR334W, strain swr1, hits give low values 1.01 | locus YDR335W, strain msn5, hits give low values 1.01 | [3] 1.01 | locus YDR392W, strain spt3, hits give low values 1.04 | locus YEL003W, strain gim4, hits give low values 1.01 | locus YEL037C, strain rad23, hits give low values 0.965 | locus YEL061C, strain CIN8 (second series), hits give low values 1.01 | [4] 0.993 | locus YER015W, strain faa2, hits give low values 1 | locus YER016W, strain bim1, hits give low values 1.01 | locus YER111C, strain swi4, hits give low values 1.02 | locus YER155C, strain BEM2 (second series), hits give low values 1.04 | locus YFR010W, strain ubp6, hits give low values 1 | locus YGL167C, strain pmr1, hits give low values 1.01 | locus YGL173C, strain kem1, hits give low values 1.01 | locus YGL227W, strain vid30, hits give low values 1.01 | locus YGL240W, strain doc1, hits give low values 1.02 | locus YGL253W, strain hxk2, hits give low values 1.03 | locus YHR013C, strain ard1, hits give low values 1.04 | locus YHR027C, strain rpn1, hits give low values 1.01 | locus YHR142W, strain chs7, hits give low values 0.98 | locus YJL092W, strain hpr5, hits give low values 1 | locus YJL095W, strain BCK1 (second series), hits give low values 1.01 | locus YJL115W, strain asf1, hits give low values 1.01 | locus YJL129C, strain trk1, hits give low values 1.02 | locus YJL154C, strain vps35, hits give low values 1 | locus YJL164C, strain tpk1, hits give low values 0.999 | locus YJL166W, strain qcr8, hits give low values 1.02 | locus YJL187C, strain SWE1, hits give low values 1.01 | locus YJR075W, strain HOC1, hits give low values 1.01 | locus YKL160W, strain elf1, hits give low values 0.998 | locus YKR026C, strain gcn3, hits give low values 0.994 | locus YKR091W, strain srl3, hits give low values 1.01 | locus YLL001W, strain dnm1, hits give low values 1.01 | locus YLL026W, hits give low values 1.02 | locus YLL041C, strain sdh2, hits give low values 1.01 | locus YLR027C, strain aat2, hits give low values 1.01 | locus YLR221C, strain rsa3, hits give low values 1.01 | locus YLR258W, strain gsy2, hits give low values 1.01 | locus YLR262C, strain YPT6 (second series), hits give low values 1.02 | locus YLR320W, strain mms22, hits give low values 1.02 | locus YLR342W, strain FKS1, hits give low values 1 | locus YLR357W, strain rsc2, hits give low values 1.01 | locus YLR370C, strain arc18, hits give low values 1.02 | locus YLR384C, strain iki3, hits give low values 0.999 | locus YML120C, strain ndi1, hits give low values 1.01 | locus YMR058W, strain fet3, hits give low values 1.02 | locus YMR125W, strain sto1, hits give low values 1.02 | locus YMR129W, hits give low values 1.02 | locus YMR205C, strain PFK2, hits give low values 1.03 | locus YMR231W, strain pep5, hits give low values 1 | [5] 1 | [6] 1.03 | locus YNL071W, strain lat1, hits give low values 1.02 | locus YNL175C, strain NOP13, hits give low values 1.01 | [7] 1.01 | locus YNL209W, strain ssb2, hits give low values 1.01 | [8] 0.995 | locus YNL248C, strain rpa49, hits give low values 0.974 | locus YNL322C, strain KRE1 (second series), hits give low values 0.996 | locus YNR049C, strain mso1, hits give low values 1 | locus YOR001W, strain rrp6, hits give low values 1 | locus YOR070C, strain gyp1, hits give low values 1 | locus YOR080W, strain dia2, hits give low values 1.01 | [9] 1.01 | locus YOR083W, strain WHI5, hits give low values 0.988 | locus YOR106W, strain vam3, hits give low values 0.989 | locus YOR265W, strain rbl2, hits give low values 1.01 | locus YOR270C, strain vph1, hits give low values 1.03 | locus YOR290C, strain snf2, hits give low values 0.996 | locus YPL051W, strain arl3, hits give low values 1 | [10] 0.996 | locus YPL078C, strain atp4, hits give low values 0.988 | locus YPL106C, strain sse1, hits give low values 1.04 | locus YPL240C, strain hsp82, hits give low values 1 | locus YPL241C, strain CIN2, hits give low values 1

O=C1C2C=CC=CC2=NC(=S)N1CCN1CCC(=C(c2ccc(F)cc2)c2ccc(F)cc2)CC1 (stereo unspecified)
active: locus YGR078C, strain PAC10, hits give low values 0.857 | locus YGR229C, strain SMI1, hits give low values 0.717 | [6] 0.707 | locus YNL153C, strain GIM3, hits give low values 0.578 | [9] 0.607
inactive: [1] 0.896 | [2] 1.01 | locus YDR150W, strain NUM1, hits give low values 1 | [3] 0.951 | [4] 1.04 | [5] 0.985 | locus YNL128W, strain TEP1, hits give low values 1.06 | [7] 1.08 | [8] 1.02 | [10] 1.03
